Test [1] concerns the target Aldehyde dehydrogenase, mitochondrial (Homo sapiens) (UniProt P05091). Nature of the test: qHTS for Inhibitors of the Aldehyde Dehydrogenase Family (ALDH2) Primary screen (AID 2061308). Note: nearly all actives have a fitted effect of over 55% in size. On the technique in general: Quantitative high-throughput screening tests each substance at several concentrations.
The target in test [2] is Retinaldehyde dehydrogenase 3 (Homo sapiens) (UniProt P47895). Nature of the test: qHTS for Inhibitors of the Aldehyde Dehydrogenase Family (ALDH1A3) Primary screen (AID 2061315).

Records with an inconclusive call do not appear. Where a call stands in place of a potency, no number is given. Activity calls are given as the source filed them. Calls come from the whole dose curve; as a rule, active = well fitted curve in the direction sought with a large enough effect; inconclusive = small, poorly fitted or top-dose-only effect, or another doubt; inactive = no such curve, though single readings can be large; an effect the other way counts as inactive or inconclusive.

Turning to `O=[S+]([O-])(c1ccc(N2CCOCC2)nc1)N1CCN([S+](=O)([O-])c2c(F)cccc2F)CC1`, the Potency result in test [1] and in test [2] was “inactive” each time.
For the molecule `CCCn1c(-c2ccc(F)cc2)nc2c(NCCCN3CCOCC3)nc(C)nc21`, the Potency entry in test [1] and in test [2] was “inactive” throughout.
For the molecule `COc1cc(NC(=O)C(OC(=O)CNC(=O)c2ccccc2)c2ccccc2)cc(C(F)(F)F)c1` (configuration not stated), the Potency entry in test [1] and in test [2] was “inactive” each time.
Turning to `Cc1ccc(S(=O)(=O)Nc2ccc(C(=O)Nc3nc(-c4ccccc4)cs3)cc2Cl)cc1`, the Potency result in test [1] and in test [2] was “inactive” in each case.
For the molecule `CCOC(=O)C1CCN(C(=O)C(C)(C)NC(=O)Nc2ccc3ccccc3c2)CC1`, the Potency result in test [1] and in test [2] was “inactive” throughout.
`COc1ccc2c(c1)Oc1nc(-c3ccc(C)cc3)nc(SCC(=O)Nc3cccc(C(=O)O)c3)c1C2`: the Potency entry in test [1] and in test [2] was “inactive” each time.
Turning to `Cc1ccc(-c2ccc(=O)n(CC(=O)NCCCc3ccccn3)n2)cc1`, the Potency entry in test [1] and in test [2] was “inactive” each time.
For the molecule `COc1ccnc(NC(=S)N2CCN(c3cccc(C(F)(F)F)n3)CC2)c1`, the Potency entry in test [1] and in test [2] was “inactive” each time.
Consider `Cc1nc(CNc2ncnc3ccc(-c4sc(C)nc4C)cc23)cs1`, for which the Potency result in test [1] and in test [2] was “inactive” each time.
Turning to `CCCn1c(-c2ccc(F)cc2)nc2c(NCCCN(C)C)nc(C)nc21`, the Potency result in test [1] and in test [2] was “inactive” in each case.
Regarding `Cc1cc2c(s1)c1cnn(Cc3c(F)cc(F)cc3F)c(=O)c1n2C`, the Potency result in test [1] and in test [2] was “inactive” each time.
Regarding `COc1cccc(C2c3c(ncn(-c4ccc(F)cc4)c3=N)Oc3ccc4ccccc4c32)c1` (configuration not stated), the Potency result in test [1] and in test [2] was “inactive” each time.
`CCC1=CC2CN(C1)Cc1c([nH]c3ccccc13)[C@@](C(=O)OC)(c1cc3c(cc1OC)N(C)[C@H]1[C@@](O)(C(=O)OC)[C@H](OC(C)=O)[C@]4(CC)C=CCN5CC[C@]31[C@@H]54)C2` (some centres not stated): the Potency result in test [1] and in test [2] was “inactive” in each case.
Consider `Cc1cccc(-n2cnc3cc(C(=O)N4CCC(C(F)(F)F)CC4)ccc32)c1`, for which the Potency entry in test [1] and in test [2] was “inactive” throughout.
On to `N#Cc1ccc(C[C@H](C(=O)O)N2C(=O)c3ccc(C(=O)O)cc3C2=O)cc1`, for which the Potency entry in test [1] and in test [2] was “inactive” each time.
As for `Cc1cnc(-c2ccccc2C(C)C)nc1NCc1cccs1`, the Potency result in test [1] and in test [2] was “inactive” each time.
For `N#Cc1c(-c2cc(C(F)(F)F)cc(C(F)(F)F)c2)no[n+]1[O-]`, the Potency result in test [1] and in test [2] was “inactive” in each case.
For the molecule `CCCc1cc(=O)c2ccccc2n1C`, the Potency entry in test [1] and in test [2] was “inactive” in each case.
For `CC(=O)N1CCN(C(=O)COC(=O)c2ccc([S+](C)(=O)[O-])c([N+](=O)[O-])c2)CC1`, the Potency result in test [1] and in test [2] was “inactive” each time.
Regarding `Cc1ccc(S(=O)(=O)Nc2cnccc2C(=O)Nc2nc(-c3ccc(F)cc3)cs2)cc1`, the Potency result in test [1] and in test [2] was “inactive” in each case.
Regarding `O=C(CNC(=O)C1CCCCCC1)OC(C(=O)Nc1cc(C(F)(F)F)ccc1Cl)c1ccccc1` (configuration not stated), the Potency entry in test [1] and in test [2] was “inactive” throughout.
On to `COc1cc(Cl)ccc1C(=O)Nc1nc(-c2ccccc2)cs1`, for which the Potency entry in test [1] and in test [2] was “inactive” throughout.
For the molecule `O=[S+]([O-])(c1ccc2c(c1)OCCO2)N1CCN([S+](=O)([O-])c2c(Cl)cc(Cl)cc2Br)CC1`, the Potency entry in test [1] and in test [2] was “inactive” in each case.
For `COC/C=C/c1cc(F)c(S(=O)(=O)N2CCN(S(=O)(=O)c3ccc4c(c3)OCCO4)CC2)cc1F`, the Potency result in test [1] and in test [2] was “inactive” each time.
Consider `CC(=O)O[C@@H]1CC[C@@]2(C)C(CC[C@]3(C)C2[C@H](O)C=C2[C@H]4[C@@H](C)[C@H](C)CC[C@]4(C)CC[C@]23C)[C@@]1(C)C(=O)O` (some centres not stated), for which the Potency entry in test [1] and in test [2] was “inactive” in each case.
As for `N#Cc1nc(-c2cccc3ccccc23)oc1N`, the Potency entry in test [1] and in test [2] was “inactive” in each case.
With `Cc1cc(NS(=O)(=O)c2ccc(NC(=O)Cc3ccc(Cl)cc3Cl)cc2)no1`, the Potency result in test [1] and in test [2] was “inactive” in each case.
In the case of `N#Cc1ccc(N[S+](=O)([O-])c2ccc(Nc3nc(-c4ccccc4)cs3)cc2)cc1`, the Potency entry in test [1] and in test [2] was “inactive” each time.
Turning to `c1cncc(-c2ccc(CNc3nc(N4CCOCC4)nc4ccccc34)cc2)c1`, the Potency entry in test [1] and in test [2] was “inactive” throughout.
`O=C(CNC(=O)c1ccccc1)OC(C(=O)Nc1cc([N+](=O)[O-])ccc1F)c1ccccc1` (configuration not stated): the Potency entry in test [1] and in test [2] was “inactive” throughout.
For `COc1ccc(Cn2ncc3c4sc(C)cc4n(C)c3c2=O)cc1`, the Potency entry in test [1] and in test [2] was “inactive” in each case.
Regarding `Cc1ccc(C(=O)NC(c2ccco2)c2cc(Cl)c3cccnc3c2O)cc1` (configuration not stated), the Potency entry in test [1] and in test [2] was “inactive” each time.
As for `Fc1ccc(Nc2nc(-c3ccnc(N4CCCCC4)c3)nc3ccccc23)cc1F`, the Potency result in test [1] and in test [2] was “inactive” throughout.
As for `Cc1cc2c(s1)c1cnn(Cc3ccc(S(C)(=O)=O)cc3)c(=O)c1n2C`, the Potency entry in test [1] and in test [2] was “inactive” throughout.
Take `O=C(O)c1ccc2c(c1)C(=O)N([C@H](Cc1ccc3ccccc3c1)C(=O)O)C2=O`: the Potency entry in test [1] and in test [2] was “inactive” throughout.
For the molecule `O=S(=O)(Nc1nccs1)c1ccc(NCc2ccccc2O)cc1`, the Potency entry in test [1] and in test [2] was “inactive” in each case.

(Values after PubChem BioAssay (NCATS).)
